The labels stand for the following.
B1: ENSMUSG00000061578.134|Ksr2|58:63;126:130;148:163;199:203 (ssRNA)
RNA: GGGAGUUCUACAGUCCGACGAUCGCUUCGAUAUCCGCAUGCUAAUGGCUUCCCCCAAAGUCCCGAGUCCUGAGAACCGGGGCUGUGGCAAGAGAGUUCUGCACACAUCUCUCUGUGGGGCUAGCAAUGCCGGGGUUAAGUUCUCCCUCGGUGAUGGAGACGGUCCUGGCAUACCAUGAUGGGUUACAUGGCACACACACACACACAAACUGUUUACAAUGGUCUCCCUGCCUCUCACGGGCACACAUCCAGGAGAAUGCACAUAGAGAGGUUCUGUGGUCUCUGCUGUCGCCUGGUGCUGAAUCUCUUGCGGUCGCACUAGUGUGGAAUUCUCGGGUGUCAAGG
B2: ENSMUSG00000029636.224|Wasf3|112:116;205:212 (ssRNA)
RNA: GGGAGUUCUACAGUCCGACGAUCGCUUCGAUAUCCGCAUGCUAUUGCAGAGGGACCAGGACACUGCCUUCCCUUAGGUGCAUUAUUUACGUGGCCUGCAGCUCUUAAUAUCUCUCACUGUUUAUGAAAAGAAAGAUUCAGAUCCGGGGUGACAUACACACAGUUGACAGGGAAUGCCUGUGGGAUAAUUAAAAAUGGUUUUUGCUCAUGAGUUUGGGAUGUCACCCAGCCGCCCACAUCGCCUGCUAACACACACGACGCCUGUCCGCUUGGCCAGCUAUCCUGUAACACCUGCCAGUAGUAGCUCUUGCGGUCGCACUAGUGUGGAAUUCUCGGGUGUCAAGG
B3: ENSMUSG00000031028.392|Tub (ssRNA)
RNA: GGGAGUUCUACAGUCCGACGAUCGCUUCGAUAUCCGCAUGCUAAGCUCCUGGUGAUAAUGCCUUUUCUUGACCACUGGCGCUGUGAACACAGGCUAAUGGACUUCAGAUACCAGGGCCCCGGGAUCACCUGGGUUAGCCUCUCCCACAGGAAGAUCCCUUACCCCUCAUCCCCUCUUCUUUUUGGUCCUUGGCUGGGUAGCAAAUUGGUGAGAAGAGCAGCCUAGUCUGUAAGAGUGCAGGGCAGCUGGAACCUUAGGCAGCUCCUCUGUAUGCUACCGGCUCCACACCCUAACACUCUCCACCUCUUGCGGUCGCACUAGUGUGGAAUUCUCGGGUGUCAAGG
B4: ENSMUSG00000029028.200|Lrrc47 (ssRNA)
RNA: GGGAGUUCUACAGUCCGACGAUCGCUUCGAUAUCCGCAUGCUAUGUACCAGCACACAGCUGCCAUCCCUCGAGCCACAGUGCCUGGUCCUAAGGACCCAGCAGCUGCACAGAGGACUUGGUGGCCCCGUGCCUUGCCAUCUGGCUGAGAAGAGAACCAGACCCUCAGCCUUCCCCCUCGACACCUUCUCGUUGGUGACCUCUGACCUUAAAGGACCAUUUCUACCUUCUGUAAAAGAACACCUGUUUGGGGUUGCGUGCGGCUUUCAUCCUAAGGCCGUGCGAGAGCCGUUAGCUGUCAGAACCUCUUGCGGUCGCACUAGUGUGGAAUUCUCGGGUGUCAAGG
B5: ENSMUSG00000061578.980|Ksr2 (ssRNA)
RNA: GGGAGUUCUACAGUCCGACGAUCGCUUCGAUAUCCGCAUGCUAAUCCAUGACUCAGAAUUUUCCAGAGACCCAAUCCCUCGGGGUCCACUUAGUGAUGGGACCAUACAAGAGUUUAUUUCCAAUUAGAGAAUUGGGUCAACUGGGAAAGGCUUCUUUCCUGGUAACCCUGCUACUGAUACUAUGUUGAAACAGGAAUCGACUCUAACUGCUUUUUGGCCUCUUCCCUGCACGGGAGUCUCAAAAUCAAGUUUUUACCCAGUGGCCUCUGGGAUCCACUCUCUCUACUCCUGAACUCUUAAAACCUCUUGCGGUCGCACUAGUGUGGAAUUCUCGGGUGUCAAGG
B6: ENSMUSG00000061578.705|Ksr2 (ssRNA)
RNA: GGGAGUUCUACAGUCCGACGAUCGCUUCGAUAUCCGCAUGCUAUUGAGGUGCCUUCCUGUAGUCUCUUGUGUCAUCUUCUUCUAAGACCACUAAUAACACCGCCUUUCUCCUUGAUCCGGGCCUCAGACCUCUUCAGAGAUUCUUUCUCUGAAUGUACGUGGGGGACUCCAACAGAUGUUGGGAGAAGACUCAAUAUGAGCAUACGGGGUCAUUGUUCAAUCCUGUAUCAAGACCUUGGAGUUGUCUAAGGCUGUGGGUUUUAAAUACCUGCUGCAGGCCUCCCAUCUCUGGCUCUUUGUUUCCUCUUGCGGUCGCACUAGUGUGGAAUUCUCGGGUGUCAAGG
B7: ENSMUSG00000058297.35|Spock2 (ssRNA)
RNA: GGGAGUUCUACAGUCCGACGAUCGCUUCGAUAUCCGCAUGCUAAGUGCGGAGGACCCUGGCUCCAGUGGGGGAGGACUGGGGAGUGUGGCUUGUGUGUAUGUGUGAUAUGAGAUGUGUGUGUAUGAUGUGAGAUGUGAGUGUGUGAUGUGAGAUGUGUGUAUGUGAGAUGUGUGUGUGUGUGUGUGUGUGUGUGAUGUGAGUCACCCAAAGGUCCCUAUGUUAUUGAUUUUCAAAUGCACACUUUCACACACAAGGAUACACUAACAGACCAAAAUCAAUGAGAUGUCCCUGAUCCUGCCCCUCUCUUGCGGUCGCACUAGUGUGGAAUUCUCGGGUGUCAAGG
B8: ENSMUSG00000058297.32|Spock2|59:63;67:80;89:100;114:120;129:138;144:169 (ssRNA)
RNA: GGGAGUUCUACAGUCCGACGAUCGCUUCGAUAUCCGCAUGCUACAAAUGGAUCCGGAAGUCAGUGCGGAGGACCCUGGCUCCAGUGGGGGAGGACUGGGGACACACGCUACACACAUACACACAUAUGAGAACACACACAUACAUGUGAGAUGUGACACACACAUGUGAGAACACACAUACUGAGAACACACACACACACACACACACACACAUGUGAGUCACCCAAAGGUCCCUAUGUUAUUGAUUUUCAAAUGCACACUUUCACACACAAGGAUACACUAACAGACCAAAAUCAAUGAGAUCUCUUGCGGUCGCACUAGUGUGGAAUUCUCGGGUGUCAAGG
B9: ENSMUSG00000058297.33|Spock2|53:57;61:74;83:94;108:114;123:132;138:163 (ssRNA)
RNA: GGGAGUUCUACAGUCCGACGAUCGCUUCGAUAUCCGCAUGCUAGAUCCGGAAGUCAGUGCGGAGGACCCUGGCUCCAGUGGGGGAGGACUGGGGACACACGCUACACACAUACACACAUAUGAGAACACACACAUACAUGUGAGAUGUGACACACACAUGUGAGAACACACAUACUGAGAACACACACACACACACACACACACACAUGUGAGUCACCCAAAGGUCCCUAUGUUAUUGAUUUUCAAAUGCACACUUUCACACACAAGGAUACACUAACAGACCAAAAUCAAUGAGAUGUCCCUCUCUUGCGGUCGCACUAGUGUGGAAUUCUCGGGUGUCAAGG
B10: ENSMUSG00000058297.36|Spock2 (ssRNA)
RNA: GGGAGUUCUACAGUCCGACGAUCGCUUCGAUAUCCGCAUGCUAGAGGACCCUGGCUCCAGUGGGGGAGGACUGGGGAGUGUGGCUUGUGUGUAUGUGUGAUAUGAGAUGUGUGUGUAUGAUGUGAGAUGUGAGUGUGUGAUGUGAGAUGUGUGUAUGUGAGAUGUGUGUGUGUGUGUGUGUGUGUGUGAUGUGAGUCACCCAAAGGUCCCUAUGUUAUUGAUUUUCAAAUGCACACUUUCACACACAAGGAUACACUAACAGACCAAAAUCAAUGAGAUGUCCCUGAUCCUGCCCCUCAGCCCCUCUUGCGGUCGCACUAGUGUGGAAUUCUCGGGUGUCAAGG
B11: ENSMUSG00000058297.33|Spock2 (ssRNA)
RNA: GGGAGUUCUACAGUCCGACGAUCGCUUCGAUAUCCGCAUGCUAGAUCCGGAAGUCAGUGCGGAGGACCCUGGCUCCAGUGGGGGAGGACUGGGGAGUGUGGCUUGUGUGUAUGUGUGAUAUGAGAUGUGUGUGUAUGAUGUGAGAUGUGAGUGUGUGAUGUGAGAUGUGUGUAUGUGAGAUGUGUGUGUGUGUGUGUGUGUGUGUGAUGUGAGUCACCCAAAGGUCCCUAUGUUAUUGAUUUUCAAAUGCACACUUUCACACACAAGGAUACACUAACAGACCAAAAUCAAUGAGAUGUCCCUCUCUUGCGGUCGCACUAGUGUGGAAUUCUCGGGUGUCAAGG
B12: ENSMUSG00000058297.32|Spock2 (ssRNA)
RNA: GGGAGUUCUACAGUCCGACGAUCGCUUCGAUAUCCGCAUGCUACAAAUGGAUCCGGAAGUCAGUGCGGAGGACCCUGGCUCCAGUGGGGGAGGACUGGGGAGUGUGGCUUGUGUGUAUGUGUGAUAUGAGAUGUGUGUGUAUGAUGUGAGAUGUGAGUGUGUGAUGUGAGAUGUGUGUAUGUGAGAUGUGUGUGUGUGUGUGUGUGUGUGUGAUGUGAGUCACCCAAAGGUCCCUAUGUUAUUGAUUUUCAAAUGCACACUUUCACACACAAGGAUACACUAACAGACCAAAAUCAAUGAGAUCUCUUGCGGUCGCACUAGUGUGGAAUUCUCGGGUGUCAAGG
B13: ENSMUSG00000058297.34|Spock2|47:51;55:68;77:88;102:108;117:126;132:157 (ssRNA)
RNA: GGGAGUUCUACAGUCCGACGAUCGCUUCGAUAUCCGCAUGCUAGAAGUCAGUGCGGAGGACCCUGGCUCCAGUGGGGGAGGACUGGGGACACACGCUACACACAUACACACAUAUGAGAACACACACAUACAUGUGAGAUGUGACACACACAUGUGAGAACACACAUACUGAGAACACACACACACACACACACACACACAUGUGAGUCACCCAAAGGUCCCUAUGUUAUUGAUUUUCAAAUGCACACUUUCACACACAAGGAUACACUAACAGACCAAAAUCAAUGAGAUGUCCCUGAUCCUCUCUUGCGGUCGCACUAGUGUGGAAUUCUCGGGUGUCAAGG
B14: ENSMUSG00000058297.42|Spock2 (ssRNA)
RNA: GGGAGUUCUACAGUCCGACGAUCGCUUCGAUAUCCGCAUGCUAGUGGCUUGUGUGUAUGUGUGAUAUGAGAUGUGUGUGUAUGAUGUGAGAUGUGAGUGUGUGAUGUGAGAUGUGUGUAUGUGAGAUGUGUGUGUGUGUGUGUGUGUGUGUGAUGUGAGUCACCCAAAGGUCCCUAUGUUAUUGAUUUUCAAAUGCACACUUUCACACACAAGGAUACACUAACAGACCAAAAUCAAUGAGAUGUCCCUGAUCCUGCCCCUCAGCCCAACACCUGGAAUCCCUGCCCUGCCUAAUCAGCCCUACUCUUGCGGUCGCACUAGUGUGGAAUUCUCGGGUGUCAAGG
B15: ENSMUSG00000058297.34|Spock2 (ssRNA)
RNA: GGGAGUUCUACAGUCCGACGAUCGCUUCGAUAUCCGCAUGCUAGAAGUCAGUGCGGAGGACCCUGGCUCCAGUGGGGGAGGACUGGGGAGUGUGGCUUGUGUGUAUGUGUGAUAUGAGAUGUGUGUGUAUGAUGUGAGAUGUGAGUGUGUGAUGUGAGAUGUGUGUAUGUGAGAUGUGUGUGUGUGUGUGUGUGUGUGUGAUGUGAGUCACCCAAAGGUCCCUAUGUUAUUGAUUUUCAAAUGCACACUUUCACACACAAGGAUACACUAACAGACCAAAAUCAAUGAGAUGUCCCUGAUCCUCUCUUGCGGUCGCACUAGUGUGGAAUUCUCGGGUGUCAAGG

Among the data in publication PMC12864922, “TDP-43 directly inhibits mRNA accumulation in neurites through modulation of mRNA stability” are binding signal values, retold here.

In all, about 9,900 sequences were measured (“r (bound/input frequency ratio)”: median about 0.7, highest 2% from about 6.5 on). The sample as a whole holds a higher share of the highest values than the screen did.

TDP-43, sequence (Q13148 whole entry): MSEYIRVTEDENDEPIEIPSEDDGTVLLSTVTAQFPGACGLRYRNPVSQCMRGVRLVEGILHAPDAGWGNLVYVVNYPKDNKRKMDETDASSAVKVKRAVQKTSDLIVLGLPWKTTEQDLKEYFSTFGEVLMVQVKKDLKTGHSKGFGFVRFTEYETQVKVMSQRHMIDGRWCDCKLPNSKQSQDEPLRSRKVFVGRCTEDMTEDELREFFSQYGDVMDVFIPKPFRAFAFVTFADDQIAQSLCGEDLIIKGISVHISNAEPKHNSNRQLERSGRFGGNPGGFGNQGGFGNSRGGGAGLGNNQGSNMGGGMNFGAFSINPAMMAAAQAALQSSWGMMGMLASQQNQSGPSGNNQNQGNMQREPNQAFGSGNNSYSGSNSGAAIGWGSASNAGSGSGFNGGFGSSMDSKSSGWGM

For this assay, the target named is TDP-43 (Homo sapiens, UniProt Q13148 1-414). Description: RNA Bind-n-Seq with designed 260-mer pool; 25 mM Tris-HCl, 150 mM KCl, 3 mM MgCl2, BSA (printed 500 mg/mL), 20 units/mL SUPERase IN; pH not stated; 500 nM RNA pool, 1 h, 4 C; TDP-43 5, 50, 500 nM; high values mean tight binding. The note with it: protein: recombinant; tags: SBP (GST cleaved off with PreScission; pGEX-GST-SBP). The essentials:
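For each oligo, R gives binding as its mapped-read-normalized abundance after pulldown divided by its abundance in input. Bead-captured SBP-tagged TDP-43 (5, 50 or 500 nM) was incubated with 500 nM of an in vitro-transcribed 260-nt 3′ UTR oligo pool for 1 h at 4 °C in 25 mM Tris-HCl, 150 mM KCl, 3 mM MgCl2, BSA and SUPERase IN on streptavidin beads. Washed, biotin-eluted RNA was reverse transcribed, PCR-amplified and sequenced.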
In the case of B1, the binding signal is 1.51 R (bound/input frequency ratio).

For B2, the binding signal was 1.64 R (bound/input frequency ratio).

As for B3, the binding signal is 0.459 R (bound/input frequency ratio).

For B4, the binding signal was 0.283 R (bound/input frequency ratio).

As for B5, the binding signal is 0.19 R (bound/input frequency ratio).

As for B6, the binding signal is 0.309 R (bound/input frequency ratio).

As to B7, the binding signal was 8.03 R (bound/input frequency ratio).

On to B8, for which the binding signal is 3.96 R (bound/input frequency ratio).

As for B9, the binding signal is 2.93 R (bound/input frequency ratio).

As to B10, the binding signal was 5.98 R (bound/input frequency ratio).

Consider B11, for which the binding signal was 8.02 R (bound/input frequency ratio).

Consider B12, for which the binding signal was 7.46 R (bound/input frequency ratio).

Consider B13, for which the binding signal is 2.69 R (bound/input frequency ratio).

For the molecule B14, the binding signal was 5.18 R (bound/input frequency ratio).

For B15, the binding signal is 8.82 R (bound/input frequency ratio).
